Data taken from the supplement of paper PMC6555819.

What was measured:
Assay in all cases: PBM binding z-score (relative to random genomic background probes); higher = stronger binding; sequences stand for … in GC…GCGATTGACAGCGTAGAATGAAGG
[1] = test system: FXR:RXRa (NR concentration 270 nM, RXRa partner concentration 90 nM)
Method in brief: (§1)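 Custom Agilent 4×180K protein-binding microarrays carried double-stranded probes, each with a 34-nt variable region. These regions held direct-repeat seeds, single-nucleotide variants, half-site ablations and random human genomic background sequences. Ligand-free nuclear receptor dimers were incubated on the arrays for 1 h, antibodies against each partner (one per run) detected binding, and scanned fluorescence was regression-normalized. Binding z-scores take the random background probes as reference.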

[2] = test system: LXRa:RXRa (NR concentration 270 nM, RXRa partner concentration 90 nM)
Method in brief: as §1

[3] = test system: LXRa homodimer (NR concentration 270 nM)
Method in brief: as §1

[4] = test system: LXRb:RXRa (NR concentration 270 nM, RXRa partner concentration 90 nM)
Method in brief: as §1

[5] = test system: LXRb homodimer (NR concentration 270 nM)
Method in brief: as §1

[6] = test system: PPARa:RXRa (NR concentration 270 nM, RXRa partner concentration 90 nM)
Method in brief: as §1

[7] = test system: PPARg:RXRa (NR concentration 180 nM, RXRa partner concentration 90 nM)
Method in brief: as §1

[8] = test system: PPARg:RXRa 270nM:90nM, anti-RXR (NR concentration 270 nM, RXRa partner concentration 90 nM)
Method in brief: as §1

[9] = test system: PPARg:RXRa 30nM:10nM, anti-RXR (NR concentration 30 nM, RXRa partner concentration 10 nM)
Method in brief: as §1

[10] = test system: PPARg:RXRa 90nM:30nM, anti-RXR (NR concentration 90 nM, RXRa partner concentration 30 nM)
Method in brief: as §1

[11] = test system: PPARg:RXRa DBDmut IVT, anti-RXR (DBD mutation: RXRa K156A/R161A, NR concentration 270 nM, RXRa partner concentration 90 nM)
Method in brief: as §1

[12] = test system: PPARg:RXRa IVT, anti-PPARg (NR concentration 270 nM, RXRa partner concentration 90 nM)
Method in brief: as §1

[13] = test system: PPARg DBDmut:RXRa IVT, anti-PPARg (DBD mutation: PPARg1 K132A/R137A, NR concentration 270 nM, RXRa partner concentration 90 nM)
Method in brief: as §1

[14] = test system: PPARg DBDmut IVT, anti-PPARg (DBD mutation: PPARg1 K132A/R137A, NR concentration 270 nM)
Method in brief: as §1

[15] = test system: PPARg homodimer (NR concentration 180 nM)
Method in brief: as §1

[16] = test system: PXR:RXRa (NR concentration 270 nM, RXRa partner concentration 90 nM)
Method in brief: as §1

[17] = test system: PXR homodimer (NR concentration 270 nM)
Method in brief: as §1

[18] = test system: RARa:RXR (NR concentration 270 nM, RXRa partner concentration 90 nM)
Method in brief: as §1

[19] = test system: RARa homodimer (NR concentration 270 nM)
Method in brief: as §1

[20] = test system: RARb:RXRa (NR concentration 270 nM, RXRa partner concentration 90 nM)
Method in brief: as §1

Row | Sequence | PBM binding z-score [1] | PBM binding z-score [2] | PBM binding z-score [3] | PBM binding z-score [4] | PBM binding z-score [5] | PBM binding z-score [6] | PBM binding z-score [7] | PBM binding z-score [8] | PBM binding z-score [9] | PBM binding z-score [10] | PBM binding z-score [11] | PBM binding z-score [12] | PBM binding z-score [13] | PBM binding z-score [14] | PBM binding z-score [15] | PBM binding z-score [16] | PBM binding z-score [17] | PBM binding z-score [18] | PBM binding z-score [19] | PBM binding z-score [20]
1 | CGACCAAGGTCAAAGGTCAGTGAAGAGATGACGG | 8.72 | 6.8 | 3.14 | 6.54 | 1.18 | 7.07 | 11.3 | 9.46 | 9.86 | 10.4 | 4.11 | 6.17 | 1.79 | 0.574 | 5.46 | 7.16 | 1.55 | 9.08 | 2.47 | 5.95
2 | TCTCGGAGTACACGAAGGTCAGAGCTTTCCAGAG | 0.57 | 0.884 | -0.152 | 1.09 | -1.07 | 1.84 | 0.351 | 1.35 | 1.91 | 1.7 | 1.19 | 0.734 | -1.26 | -1.48 | 1.11 | 2.01 | 0.814 | 2 | -0.696 | 2.58
3 | CCGACAGGGGCATAAGGTTACCATAAGCCAGCCC | 0.857 | 2.05 | -0.0589 | 1.1 | -1.11 | 1.9 | 1.11 | 0.825 | -0.159 | 0.389 | -0.166 | 0.15 | -1.21 | -1.04 | 0.637 | 0.688 | -0.195 | 1.93 | -0.124 | 2.11
4 | TCTAGTTGGTCAAAAGTCACACACTCGAAATGCG | 1.12 | 1.12 | 0.475 | 1.12 | 0.73 | 3.03 | 5.72 | 6.29 | 6.15 | 7.23 | 2.33 | 2.69 | 0.872 | 1.33 | 2 | 1.02 | 0.426 | 1.64 | 1.24 | 1.35
5 | TCGACTAGGTTACCAATGGGGCATTCAGCTTTCT | 0.55 | 1.5 | -0.443 | 1.49 | -0.537 | 1.37 | 0.614 | 1.78 | 2.68 | 2.06 | 4.11 | 2.87 | 0.333 | 0.263 | 0.845 | 0.199 | -0.246 | 0.659 | -0.05 | 1.18
6 | GCGACTGGGGCATCAGCAGGTTACCAAAACTTAA | -0.46 | -0.0944 | -0.294 | 0.621 | -0.676 | 1.34 | 0.564 | 0.743 | -0.555 | -0.000266 | 3.95 | 3.39 | -1.31 | -0.989 | 0.651 | -0.0279 | -0.564 | 0.57 | -0.274 | 0.893
7 | TCTGCTAGGTCGGTTGGTCAGCTAACGAGCTGCC | -1.29 | -0.709 | -0.834 | -0.284 | 0.368 | 0.029 | -1.04 | 0.448 | 0.962 | 0.78 | 0.68 | 0.822 | -0.109 | -0.00426 | -1.51 | -0.617 | -0.886 | -0.528 | -1.53 | 0.845
8 | ATTGAAAGGTCGACGAGGTGAGTATACACCGTTT | 4.73 | 3.32 | 0.465 | 2.94 | 0.545 | 4.55 | 3.33 | 3.53 | 1.38 | 2.5 | 0.761 | 2.3 | 1.58 | 1.35 | 1.78 | 3.19 | 0.959 | 3.86 | 0.685 | 4.05
9 | ACTAGCAGGCCAAGGGTCAGTCAAGATTAGTCCG | 1.44 | 1.16 | -0.0253 | 1.33 | -0.691 | 3.79 | 6.42 | 6.45 | 5.89 | 6.62 | 0.997 | 2.79 | -0.401 | -0.926 | 1.54 | 1.69 | -0.439 | 2.56 | -0.0893 | 2.85
10 | CCTCGGAGGACAGAAGGTCAGAACTGTCCGCTTT | 0.99 | 1.35 | 0.337 | 1.03 | -0.707 | 1.54 | -0.0634 | 0.635 | -0.743 | 0.0441 | 0.127 | -0.242 | -0.806 | -1.38 | 0.826 | 1.1 | 0.0205 | 1.7 | 0.442 | 2.85
11 | CGAACTAGGTCTGAACAGGACAGTGAAGGATGAT | -0.499 | -0.813 | -0.618 | -0.891 | -0.912 | -0.134 | 0.652 | -0.276 | -0.221 | -0.128 | 1.88 | 0.996 | -0.255 | -0.111 | -0.44 | -0.688 | -0.469 | -0.635 | -0.454 | -0.192
12 | TCTTGTAGATCAAGCAGGCTAAGAAAGCCTGAGT | -0.142 | -0.307 | -0.525 | -0.376 | -0.474 | 0.113 | -0.409 | 0.913 | 2.4 | 1.59 | 1.46 | 0.173 | -0.469 | 1.11 | -0.6 | -0.424 | -0.306 | -0.588 | -1.2 | -0.756
13 | AGTCAAAGTTCATCTAGGTAACGCAAGATATGCT | 6.85 | 5.91 | 4.93 | 3.61 | 1.83 | 4.83 | 6.39 | 6.35 | 3.58 | 5.58 | 0.815 | 4.11 | 1.46 | 1.49 | 3.03 | 5.12 | 6.5 | 3.76 | 1.42 | 5.03
14 | AGTCGAAGTTCAGGACGAGGTAACGTAAAGCACG | 1.05 | 1.05 | -0.0607 | 0.485 | -0.831 | 1.49 | 1.27 | 1.11 | 0.224 | 0.868 | -0.408 | 0.263 | -0.282 | -0.353 | 0.469 | 1.19 | 0.0866 | 1.42 | 0.0687 | 2.41
